Data reported in PubChem BioAssay AID1159580 (chemical genetic matrix, 2015).
About 2,000 (36%) of roughly 5,500 compounds were called active. Inconclusive results (about 18%) are left out. No stated cut-off is given here; in the data, active means normalized growth mostly below about 0.91 (no sharp cut-off); inconclusive means no clear call, values can overlap the other calls; inactive means mostly above about 0.92. Some of the results follow.

Test: chemical genetic growth profiling, strain panel (AID 1159580);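 further: tested at 20 µM; growth read once vehicle control cultures reached saturation at 30 °C; 1 = growth at the plate median or of vehicle wells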
Details: S. cerevisiae deletion strains, growth OD
[1] = locus YHR030C, strain SLT2, stronger effect = lower value
[2] = locus YHR079C, strain IRE1, stronger effect = lower value
[3] = locus YJL095W, strain BCK1, stronger effect = lower value
[4] = locus YJR066W, strain TOR1, stronger effect = lower value
[5] = locus YLR113W, strain HOG1, stronger effect = lower value
[6] = locus YNL183C, strain NPR1, stronger effect = lower value
[7] = locus YOR231W, strain MKK1, stronger effect = lower value
[8] = locus YPL256C, strain CLN2, stronger effect = lower value

Measured: normalized growth

N#C/C(N=Cc1cc(Cl)cc(Cl)c1O)=C(\C#N)N=Cc1cc(Cl)cc(Cl)c1O
inactive: locus YAR019C, strain CDC15, stronger effect = lower value 0.923 | locus YBL105C, strain PKC1, stronger effect = lower value 0.929 | locus YBR135W, strain CKS1, stronger effect = lower value 0.927 | locus YBR136W, strain MEC1, stronger effect = lower value 0.917 | locus YBR160W, strain CDC28, stronger effect = lower value 0.922 | locus YDL017W, strain CDC7, stronger effect = lower value 0.923 | locus YDL028C, strain MPS1, stronger effect = lower value 0.915 | locus YDL101C, strain DUN1, stronger effect = lower value 0.954 | locus YDL108W, strain KIN28, stronger effect = lower value 0.926 | locus YDL132W, strain cdc53, stronger effect = lower value 0.943 | locus YDL214C, strain PRR2, stronger effect = lower value 0.754 | locus YDR052C, strain DBF4, stronger effect = lower value 0.936 | locus YDR054C, strain cdc34, stronger effect = lower value 0.916 | locus YDR226W, strain ADK1, stronger effect = lower value 0.925 | locus YER123W, strain YCK3, stronger effect = lower value 0.735 | locus YER133W, strain GLC7, stronger effect = lower value 0.725 | locus YFL009W, strain cdc4, stronger effect = lower value 0.931 | locus YFL029C, strain CAK1, stronger effect = lower value 0.929 | locus YFR003C, strain YPI1, stronger effect = lower value 0.914 | locus YFR019W, strain FAB1, stronger effect = lower value 0.912 | locus YFR028C, strain CDC14, stronger effect = lower value 0.931 | locus YIL147C, strain SLN1, stronger effect = lower value 0.914 | locus YJL128C, strain PBS2, stronger effect = lower value 0.905 | locus YJR016C, strain ILV3, stronger effect = lower value 0.93 | locus YKL067W, strain YNK1, stronger effect = lower value 0.74 | locus YKL193C, strain SDS22, stronger effect = lower value 0.922 | locus YML070W, strain DAK1, stronger effect = lower value 0.747 | locus YMR001C, strain CDC5, stronger effect = lower value 0.919 | locus YMR277W, strain FCP1, stronger effect = lower value 0.92 | locus YNL006W, strain LST8, stronger effect = lower value 0.93 | locus YNL161W, strain CBK1, stronger effect = lower value 0.929 | [6] 0.587 | locus YNL207W, strain RIO2, stronger effect = lower value 0.916 | locus YNL222W, strain SSU72, stronger effect = lower value 0.937 | locus YOL078W, strain AVO1, stronger effect = lower value 0.928 | locus YOL136C, strain PFK27, stronger effect = lower value 0.769 | locus YOR329C, strain SCD5, stronger effect = lower value 0.931 | locus YPL209C, strain IPL1, stronger effect = lower value 0.934 | locus YPR025C, strain CCL1, stronger effect = lower value 0.935 | locus YPR106W, strain ISR1, stronger effect = lower value 0.923 | locus YPR111W, strain DBF20, stronger effect = lower value 0.927 | strain NNK1, stronger effect = lower value 0.908 | strain TSCII, stronger effect = lower value 0.934
active: locus YDR477W, strain SNF1, stronger effect = lower value 0.503 | locus YGR040W, strain KSS1, stronger effect = lower value 0.621 | locus YGR052W, strain FMP48, stronger effect = lower value 0.552 | locus YGR092W, strain DBF2, stronger effect = lower value 0.129 | [1] 0.381 | [2] 0.397 | locus YHR082C, strain KSP1, stronger effect = lower value 0.587 | locus YHR205W, strain SCH9, stronger effect = lower value 0.415 | [3] 0.448 | locus YJL157C, strain FAR1, stronger effect = lower value 0.664 | locus YJR066W, strain TOR1 (second series), stronger effect = lower value 0.588 | [4] 0.414 | locus YKL048C, strain ELM1, stronger effect = lower value 0.594 | locus YKL101W, strain HSL1, stronger effect = lower value 0.538 | locus YKL203C, strain TOR2, stronger effect = lower value 0.454 | [5] 0.509 | locus YLR133W, strain CKI1, stronger effect = lower value 0.52 | locus YLR403W, strain SFP1, stronger effect = lower value 0.457 | locus YMR205C, strain PFK2 (second series), stronger effect = lower value 0.609 | locus YNL020C, strain ARK1, stronger effect = lower value 0.403 | locus YNL307C, strain MCK1 (second series), stronger effect = lower value 0.286 | locus YOR061W, strain CKA2, stronger effect = lower value 0.349 | locus YOR119C, strain RIO1, stronger effect = lower value 0.476 | [7] 0.475 | locus YPL031C, strain PHO85, stronger effect = lower value 0.547 | locus YPL153C, strain RAD53, stronger effect = lower value 0.538 | locus YPL204W, strain HRR25, stronger effect = lower value 0.63 | [8] 0.503

COC(=O)N/N=C\c1c[n+]([O-])c2ccccc2[n+]1[O-]
active: locus YMR058W, strain fet3, stronger effect = lower value 0.883
inactive: locus YAL021C, strain ccr4, stronger effect = lower value 0.985 | locus YAL026C, strain drs2, stronger effect = lower value 0.999 | locus YAL030W, strain snc1, stronger effect = lower value 0.982 | locus YBL061C, strain skt5, stronger effect = lower value 0.975 | locus YBR009C, strain hhf1, stronger effect = lower value 0.99 | locus YBR023C, strain chs3, stronger effect = lower value 0.987 | locus YBR171W, strain sec66, stronger effect = lower value 0.981 | locus YBR231C, strain swc5, stronger effect = lower value 0.974 | locus YBR279W, strain paf1, stronger effect = lower value 0.987 | locus YCL011C, strain gbp2, stronger effect = lower value 0.992 | locus YCL016C, strain dcc1, stronger effect = lower value 0.993 | locus YCL069W, strain vba3, stronger effect = lower value 0.992 | locus YCR088W, strain abp1, stronger effect = lower value 0.986 | locus YDL005C, strain med2, stronger effect = lower value 0.98 | locus YDL040C, strain nat1, stronger effect = lower value 0.989 | locus YDR001C, strain nth1, stronger effect = lower value 0.998 | locus YDR069C, strain doa4, stronger effect = lower value 0.978 | locus YDR137W, strain rgp1, stronger effect = lower value 1.01 | locus YDR159W, strain sac3, stronger effect = lower value 1.02 | locus YDR195W, strain ref2 0.985 | locus YDR297W, strain sur2, stronger effect = lower value 0.983 | locus YDR334W, strain swr1, stronger effect = lower value 1 | locus YDR335W, strain msn5, stronger effect = lower value 0.983 | locus YDR392W, strain spt3, stronger effect = lower value 0.986 | locus YEL003W, strain gim4, stronger effect = lower value 0.975 | locus YEL037C, strain rad23, stronger effect = lower value 0.998 | locus YEL061C, strain CIN8 (second series), stronger effect = lower value 1 | locus YER015W, strain faa2, stronger effect = lower value 0.972 | locus YER016W, strain bim1, stronger effect = lower value 0.998 | locus YER111C, strain swi4, stronger effect = lower value 0.984 | locus YER155C, strain BEM2 (second series), stronger effect = lower value 0.982 | locus YFR010W, strain ubp6, stronger effect = lower value 0.981 | locus YGL167C, strain pmr1, stronger effect = lower value 0.978 | locus YGL173C, strain kem1, stronger effect = lower value 0.981 | locus YGL227W, strain vid30, stronger effect = lower value 0.987 | locus YGL240W, strain doc1, stronger effect = lower value 0.974 | locus YGL253W, strain hxk2, stronger effect = lower value 0.988 | locus YHR013C, strain ard1, stronger effect = lower value 1.06 | locus YHR027C, strain rpn1, stronger effect = lower value 0.995 | [1] 1.07 | [2] 1.04 | locus YHR142W, strain chs7, stronger effect = lower value 0.988 | locus YJL092W, strain hpr5, stronger effect = lower value 0.994 | locus YJL095W, strain BCK1 (second series), stronger effect = lower value 0.973 | [3] 1.05 | locus YJL115W, strain asf1, stronger effect = lower value 0.987 | locus YJL129C, strain trk1, stronger effect = lower value 1.03 | locus YJL154C, strain vps35, stronger effect = lower value 0.997 | locus YJL164C, strain tpk1, stronger effect = lower value 0.976 | locus YJL166W, strain qcr8, stronger effect = lower value 0.98 | [4] 0.905 | locus YKL160W, strain elf1, stronger effect = lower value 0.973 | locus YKR026C, strain gcn3, stronger effect = lower value 0.991 | locus YKR091W, strain srl3, stronger effect = lower value 0.988 | locus YLL001W, strain dnm1, stronger effect = lower value 0.991 | locus YLL026W, stronger effect = lower value 0.98 | locus YLL041C, strain sdh2, stronger effect = lower value 0.993 | locus YLR027C, strain aat2, stronger effect = lower value 0.986 | [5] 1.06 | locus YLR221C, strain rsa3, stronger effect = lower value 0.979 | locus YLR258W, strain gsy2, stronger effect = lower value 0.985 | locus YLR262C, strain YPT6 (second series), stronger effect = lower value 1 | locus YLR320W, strain mms22, stronger effect = lower value 0.976 | locus YLR342W, strain FKS1, stronger effect = lower value 0.997 | locus YLR357W, strain rsc2, stronger effect = lower value 0.981 | locus YLR370C, strain arc18, stronger effect = lower value 0.988 | locus YLR384C, strain iki3, stronger effect = lower value 0.986 | locus YML120C, strain ndi1, stronger effect = lower value 0.975 | locus YMR125W, strain sto1, stronger effect = lower value 1.02 | locus YMR129W, stronger effect = lower value 0.984 | locus YMR205C, strain PFK2, stronger effect = lower value 0.988 | locus YMR231W, strain pep5, stronger effect = lower value 0.969 | locus YNL071W, strain lat1, stronger effect = lower value 0.995 | [6] 0.981 | locus YNL209W, strain ssb2, stronger effect = lower value 0.987 | locus YNL248C, strain rpa49, stronger effect = lower value 1 | locus YNL322C, strain KRE1 (second series), stronger effect = lower value 0.993 | locus YNR049C, strain mso1, stronger effect = lower value 0.983 | locus YOR001W, strain rrp6, stronger effect = lower value 0.989 | locus YOR070C, strain gyp1, stronger effect = lower value 0.979 | locus YOR080W, strain dia2, stronger effect = lower value 0.985 | locus YOR083W, strain WHI5, stronger effect = lower value 0.983 | locus YOR106W, strain vam3, stronger effect = lower value 0.943 | [7] 1.05 | locus YOR265W, strain rbl2, stronger effect = lower value 0.985 | locus YOR270C, strain vph1, stronger effect = lower value 0.864 | locus YOR290C, strain snf2, stronger effect = lower value 0.996 | locus YPL051W, strain arl3, stronger effect = lower value 0.918 | locus YPL078C, strain atp4, stronger effect = lower value 0.971 | locus YPL106C, strain sse1, stronger effect = lower value 0.986 | locus YPL240C, strain hsp82, stronger effect = lower value 0.991 | [8] 1.09
